Data: PubChem BioAssay (Tox21)
Calls of active or inactive are those of the source. Unless noted, calls come from the whole dose curve; as a rule, active = well fitted curve in the direction sought with a large enough effect in the repeat runs; inconclusive = weak or mixed curves; inactive = no such curve, though single readings can be large; an effect the other way counts as inactive or inconclusive.

How the values were obtained:
[1] = qHTS assay for small molecule agonists of the p53 signaling pathway - cell viability (AID 651633; calls by dose curve; note: nearly all actives have a fitted effect of over 30% in size; note: potency is the fitted concentration of half-maximal effect); conditions: p53RE-bla HCT-116 viability, ATP luminescence, 16 h; series mostly up to 83.3 µM
In short: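 Viability counter-read: CellTiter-Glo luminescence (30 min, room temperature) in the same p53RE-bla plates. These plates had been exposed to compounds for 16 h at 37 C.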

[2] = qHTS assay for small molecule disruptors of the mitochondrial membrane potential - cell viability (AID 720634; calls by dose curve;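 note: human HepG2 liver cancer cells; nearly all actives have a fitted effect of over 20% in size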); conditions: HepG2 viability, ATP luminescence (CellTiter-Glo), 1 h; series mostly up to 83.2 µM
In short: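 Luminescence from CellTiter-Glo (ATP content) gave viability in HepG2 cells, read in the same wells as the MMP dye assay after 1 hr compound exposure at 37 C.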

[3] = qHTS assay to test for compound auto fluorescence at 590 nm (red) in HepG2 cells (AID 720674); conditions: HepG2 autofluorescence, red 540/590 nm, 1 h; series mostly up to 46 µM
In short: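 1 hr compound incubation on HepG2 cells, 37 C, 5% CO2; plate read ex 540 nm / em 590 nm; intensities reported as Rose Bengal sodium equivalents.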

[4] = qHTS assay to test for compound auto fluorescence at 535 nm (green) in HepG2 cells (AID 720675); conditions: green autofluorescence 485/535 nm, 1 h; series mostly up to 46 µM
[5] = qHTS assay to test for compound auto fluorescence at 460 nm (blue) in HEK293 cells (AID 720678); conditions: blue autofluorescence 405/460 nm; series mostly up to 46 µM
In short: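 Measured: blue fluorescence (Ex 405/Em 460 nm) of compound-treated HEK293 cells, incubated overnight at 37C with 5% CO2 and scaled to triamterene equivalents.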

[6] = qHTS assay to test for compound auto fluorescence at 590 nm (red) in HEK293 cells (AID 720679); conditions: red autofluorescence 540/590 nm; series mostly up to 46 µM
In short: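 Using HEK293 cells at 2,000 per well, the screen added 23 nL of each compound after cell attachment and incubated overnight (37C, 5% CO2). The plate reader then captured red-label fluorescence, Ex/Em 540/590nm.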

[7] = qHTS assay to test for compound auto fluorescence at 535 nm (green) in HEK293 cells (AID 720680); conditions: green autofluorescence 485/535 nm; series mostly up to 46 µM
[8] = qHTS assay to test for compound auto fluorescence at 460 nm (blue) in HEK293 cell free culture (AID 720681); conditions: cell-free medium, autofluorescence 405/460 nm (blue); series mostly up to 46 µM
In short: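 Blue fluorescence (Ex 405/Em 460 nm, triamterene-equivalent) was read immediately after pin transfer of compound or DMSO into medium (DMEM, 10% FBS) without cells.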

[9] = qHTS assay to test for compound auto fluorescence at 535 nm (green) in HEK293 cell free culture (AID 720682); conditions: cell-free medium, green autofluorescence 485/535 nm; series mostly up to 46 µM
In short: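 Steps: dispense DMEM/10% FBS into empty wells; pin in compound or DMSO; measure fluorescence at 485/535 nm. Values are fluorescein equivalents.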

[10] = qHTS assay to test for compound auto fluorescence at 590 nm (red) in HEK293 cell free culture (AID 720683); conditions: cell-free medium autofluorescence, Ex540/Em590 red; series mostly up to 46 µM
In short: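 Red-channel autofluorescence of compounds in culture medium (DMEM, 10% FBS), no cells, measured at 540/590 nm. Rose Bengal sodium is the reference fluorophore for equivalence.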

[11] = qHTS assay to test for compound auto fluorescence at 590 nm (red) in HepG2 cell free culture (AID 720684); conditions: cell-free medium autofluorescence, red 540/590 nm; series mostly up to 46 µM
In short: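 No cells present: MEM + 10% FBS only. Compound pinned in, red label read (540/590 nm). Activity = fluorescence equivalent to Rose Bengal sodium.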

[12] = qHTS assay to test for compound auto fluorescence at 460 nm (blue) in HepG2 cell free culture (AID 720685); conditions: Cell-free culture medium, blue autofluorescence 405/460 nm; series mostly up to 46 µM
In short: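 Cell-free plates of MEM plus 10% FBS received 23 nL compound or DMSO vehicle; blue-channel (405/460 nm) intensity scored against triamterene as reference fluorophore.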

[13] = qHTS assay to test for compound auto fluorescence at 535 nm (green) in HepG2 cell free culture (AID 720686); conditions: Cell-free medium, green autofluorescence 485/535 nm; series mostly up to 46 µM
[14] = qHTS assay for small molecules that induce genotoxicity in human embryonic kidney cells expressing luciferase-tagged ATAD5 - cell viability (AID 651634; calls by dose curve; note: nearly all actives have a fitted effect of over 25% in size; note: potency is the fitted concentration of half-maximal effect); conditions: HEK293T ATAD5-luc cells viability, CellTiter-Fluor, 15.5 h; series mostly up to 83.3 µM
In short: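 HEK293T ATAD5-luc cells, 2,000/well; compound 15.5 hr, 37C/5% CO2; CellTiter-Fluor 30 min, 37C; fluorescence read.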

[15] = qHTS assay for small molecule disruptors of the mitochondrial membrane potential (AID 720635); conditions: HepG2 mitochondrial membrane potential, Mito-MPS dye ratio; series mostly up to 83.2 µM; note: potency is the fitted concentration of half-maximal effect
In short: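 Mitochondrial membrane potential tracked with Mito-MPS dye, red aggregates (ex 540/em 590 nm) against green monomers (ex 490/em 535 nm). Compound treatment 1 hr at 37C, dye 30 min in HepG2.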

[16] = qHTS assay to test for compound auto fluorescence at 460 nm (blue) in HepG2 cells (AID 720687); conditions: autofluorescence 405/460 nm, 1 h; series mostly up to 46 µM
In short: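 Blue-channel autofluorescence (Ex/Em 405/460 nm, triamterene-equivalent) was measured after 1 hr compound exposure at 37 C, 5% CO2. Cells were HepG2, plated overnight at 37 C in MEM plus 10% FBS.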

[17] = molecular target: Glucocorticoid receptor (Homo sapiens) (UniProt P04150); assay: qHTS assay to identify small molecule agonists of the glucocorticoid receptor (GR) signaling pathway (AID 720691; active = well fitted activation curve with a large enough effect in the signal ratio in the repeat runs, not every such curve was filed as active; inconclusive = weak or mixed curves, or effect the other way; inactive = no such curve, though single readings can be large or run the other way; the % refers to the signal ratio; note: potency is the fitted concentration of half-maximal effect); conditions: GR-bla HeLa, beta-lactamase reporter ratio, 18 h; activation: at 62.4 µM (top of the series)
Sequence of Glucocorticoid receptor (Homo sapiens) (P04150 whole entry, looked up): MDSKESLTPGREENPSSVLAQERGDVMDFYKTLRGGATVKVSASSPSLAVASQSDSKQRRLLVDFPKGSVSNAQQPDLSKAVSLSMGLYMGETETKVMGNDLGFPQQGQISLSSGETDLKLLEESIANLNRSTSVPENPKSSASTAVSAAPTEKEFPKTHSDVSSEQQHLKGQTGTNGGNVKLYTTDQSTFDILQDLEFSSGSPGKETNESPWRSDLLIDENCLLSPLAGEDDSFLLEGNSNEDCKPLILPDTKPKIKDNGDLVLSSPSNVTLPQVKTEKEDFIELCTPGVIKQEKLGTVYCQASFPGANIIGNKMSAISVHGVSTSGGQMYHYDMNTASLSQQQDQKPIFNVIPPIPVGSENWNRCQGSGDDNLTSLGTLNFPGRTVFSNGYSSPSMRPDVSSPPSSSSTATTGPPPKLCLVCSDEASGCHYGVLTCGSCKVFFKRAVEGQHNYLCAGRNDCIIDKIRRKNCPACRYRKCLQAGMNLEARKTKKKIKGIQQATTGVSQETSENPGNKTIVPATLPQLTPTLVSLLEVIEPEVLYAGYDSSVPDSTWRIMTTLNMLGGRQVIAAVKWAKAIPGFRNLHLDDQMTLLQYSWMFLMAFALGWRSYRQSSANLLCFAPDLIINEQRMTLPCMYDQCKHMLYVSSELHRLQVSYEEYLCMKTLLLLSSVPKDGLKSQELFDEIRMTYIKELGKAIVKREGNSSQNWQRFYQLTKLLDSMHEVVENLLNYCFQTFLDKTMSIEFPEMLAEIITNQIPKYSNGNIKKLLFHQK
In short: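 HeLa GR-bla reporter line; cells pre-incubated 4 h, compound in DMSO 18 h at 37 C; LiveBLAzer B/G FRET substrate 2 h RT; fluorescence intensity read-out.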

[18] = qHTS assay for small molecules that induce genotoxicity in human embryonic kidney cells expressing luciferase-tagged ATAD5 (AID 651632); conditions: HEK293T ATAD5-luciferase induction, 16 h; series mostly up to 83.3 µM; note: nearly all actives have a fitted effect of over 15% in size
In short: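 Luminescence read-out: after 16 hr compound exposure at 37C, ATAD5-luciferase HEK293T cells received Amplite, 30 min RT, then CCD imaging. A rise in signal marks genotoxic stress.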

[19] = molecular target: Glucocorticoid receptor (Homo sapiens) (UniProt P04150); assay: qHTS assay to identify small molecule antagonists of the glucocorticoid receptor (GR) signaling pathway (AID 720692; active = well fitted inhibition curve with a large enough effect in the signal ratio in the repeat runs, not every such curve was filed as active; inconclusive = weak or mixed curves, or effect the other way; inactive = no such curve, though single readings can be large or run the other way; the % refers to the signal ratio); conditions: GR-bla HeLa, beta-lactamase FRET ratio, dexamethasone-stimulated, 18 h; series mostly up to 58.5 µM
In short: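 Read-out: beta-lactamase FRET substrate fluorescence, 2 h at room temperature, in HeLa cells stably carrying a GRE-driven bla reporter. Compounds were co-incubated with 5 nM dexamethasone agonist (final) for 18 h at 37 C.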

Measured: Potency

C=C1C(=O)O[C@H]2[C@H]1CC/C(C)=C\CC[C@@]1(C)O[C@@H]21
active: [1] 29.8 µM
not listed: [14] | [15] | [16] | [17] | [18] | [19]
inactive: all other assays above

CC[C@@]1(O)C[C@H](O[C@H]2C[C@H](N(C)C)[C@H](O[C@H]3C[C@H](O)[C@H](O[C@H]4CCC(=O)[C@H](C)O4)[C@H](C)O3)[C@H](C)O2)c2c(cc3c(c2O)C(=O)c2c(O)cccc2C3=O)[C@H]1C(=O)OC
active: [14] 15 µM | [15] 1.68 µM | [17] 10.7 µM [inconclusive]
not listed: [11] | [18] | [19]
inactive: all other assays above

O=S(=O)(O)c1cc(O)c2c(N=Nc3ccc(Nc4ccccc4)c4c(S(=O)(=O)O)cccc34)cc(S(=O)(=O)O)cc2c1
not listed: [1] | [14] | [15] | [19]
inactive: all other assays above

CCCCC/C=C\C/C=C\C/C=C\CCCCC(=O)O
not listed: [10] | [15] | [17] | [18] | [19]
inactive: all other assays above

C#C[C@]1(O)CC[C@H]2[C@@H]3CCC4=C/C(=N/O)CC[C@@H]4[C@H]3CC[C@@]21CC
active: [15] 10.6 µM
not listed: [14] | [17] | [18] | [19]
inactive: all other assays above

Cc1ccccc1
not listed: [1] | [2] | [14] | [15] | [17] | [18] | [19]
inactive: all other assays above

OCC(O)CO
not listed: [1] | [2] | [14] | [15] | [16] | [17] | [18] | [19]
inactive: all other assays above

O=C1CSC2(CCN(CCCN3c4ccccc4Sc4ccc(Cl)cc43)CC2)N1
not listed: [1] | [14] | [15] | [17] | [19]
inactive: all other assays above

Clc1ccc(COC(Cn2ccnc2)c2ccc(Cl)cc2Cl)c(Cl)c1 (centres undefined)
not listed: [1] | [11] | [12] | [15] | [17]
inactive: all other assays above
